Insulin prom up: MIN6 insulin promoter up-regulation; AID 1625; 190,000 compounds, 0.3% hits; MIN6 insulin promoter-GFP reporter, high-content imaging; active compounds read high; z-score at 5 µM;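 active = z-score above 3 at 5 µM with at least 500 cells counted in the well; inconclusive = wells under 500 cells, flagged as cytotoxic or low count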
Autophagy mod: alters autophagy in cells; calls only at 10 µM (by protocol); AID 463193; 190,000 compounds, 0.98% hits; MEF GFP-LC3 puncta imaging; test concentration mostly 10 µM;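 active = percentage of spot-positive cells more than 3 SD above its plate mean, without a fluorescence outlier flag or 80% toxicity; inconclusive = no clear call, values can overlap the other calls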
L major viab: inhibitors of Leishmania major promastigote growth; Leishmania major promastigotes, resazurin fluorescence viability; 200,000 compounds, 9% hits; inhibition, % at 10 µM; AID 1063; in the data active = inhibition above about 50%;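 note: promastigotes grown with compound for 44 hours at 28 °C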
HCT116 bCat-KO: beta-catenin-lacking colon tumor cell growth suppression | HCT116 beta-catenin knockout viability, CellTiter-Glo, 60 h; active compounds read low | viability, % at 10 µM | 140,000 compounds, 1.5% hits | AID 818;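 active = viability at or under a set limit, the compound median less 4 SD, cut at about 6% in these data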
HCT116 PTEN-null: suppresses growth of cells with PTEN deletion; HCT116 PTEN-null viability, CellTiter-Glo, 60 h; active compounds read low; viability, % at 10 µM; 140,000 compounds, 1.2% hits;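 active = viability at or below a set limit, 4 SD under the median of all tested compounds, cut at about 3.7% in these data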;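 note: PTEN knockout HCT116 line with beta catenin targeted HCT116 as companion control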
INS promoter inh: TRM-6 insulin promoter activity inhibition; TRM-6 cells (human fetal islet line), insulin promoter-eGFP reporter, imaging; reporter expression induced with tamoxifen; inhibition, % at 2 µM; 130,000 compounds, 0.9% hits; AID 1273;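 active = inhibition above the mean plus 3 SD, with well images judged a real hit on visual review, cut at about 60% in these data, passing the limit was not always enough; inconclusive = inhibition over the cutoff but images rejected on review; inactive = inhibition not above the cutoff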
A number is an active result; n = inactive; u = inconclusive; x = not tested or not shown; + = active, no number. Most compounds without a hit are left out; they make up all but 9.6% or so of the library.

SMILES | Insulin prom up | Autophagy mod | L major viab | HCT116 bCat-KO | HCT116 PTEN-null | INS promoter inh
CCOc1ccc(C(=O)NC(C(=O)NCC2CCCO2)C(C)C)cc1 (centres undefined) | n | x | x | x | x | x
Cc1ccc2nc(NC(=O)C3CCN(S(=O)(=O)c4cccc5nsnc45)CC3)sc2c1 | n | n | n | n | n | x
Cc1oc2c(c1C(=O)c1ccc(Cl)cc1)C(=O)C(=O)c1ccccc1-2 | n | n | 100.5 | 0.9 | 0.9 | n
Cc1nc2ccccc2c2c1C(=O)N(C(C)C)C2=O | n | n | n | n | n | n
Cc1cc2c3c(ccc(C)c3n1)N=CN2c1ccccc1 | n | n | n | n | n | 80.8
Cc1nc(CSc2nc3[nH]ncc3c(=O)n2-c2ccccc2)cs1 | n | n | n | n | n | n
COc1cc2nc(C3CCC3)nc(N3CCN(c4ccccn4)CC3)c2cc1OC | n | n | 54 | n | n | x
CCOC(=O)N1CCN(C(=O)CCSCCc2ccncc2)CC1 | n | n | n | n | n | 78.6
Cc1nc(-c2ccc(NC(=O)c3ccccc3C)cc2)cs1 | n | n | 50 | x | x | x
CCOc1ccccc1C(=O)N1CCN=C1SC | u | n | n | n | n | x
Cc1cccc(NC(=O)C2CC(=O)N/C(=N/N=C/c3ccco3)S2)c1 (centres undefined) | n | n | n | n | n | x
C=CCn1c(-c2ccc(OC)cc2)nc2ccccc21 | n | n | 96 | n | n | n
CCOC(=O)C1(CCc2ccccc2)CCN(Cc2ccc(OC)cc2)CC1 | n | n | 85 | x | x | x
COc1ccccc1/C=C/[C@@H]1C[C@H]2CN(Cc3cccc(Cl)c3)C(=O)[C@]23CCCN13 | x | n | n | x | x | x
O=C(NC1CC1)C1=C[C@H](C2CCCCC2)C[C@H](OCCCCO)O1 | n | x | x | x | x | x
CCC(C)(C)NC(=O)CN(Cc1cccs1)C(=O)CCC(=O)Nc1nccs1 | n | n | n | n | n | n
O=C(NCC1CCCO1)C1CCCN(Cc2cnn(-c3ccccc3)c2-n2cccc2)C1 (centres undefined) | n | n | n | n | n | n
CCOC(=O)NN1C(=O)c2ccccc2NC1c1ccc(OC)cc1 (centres undefined) | n | n | n | n | n | n
CCCCn1c(Oc2ccc(C(=O)OC)cc2)nc2c1c(=O)n(C)c(=O)n2C | n | + | n | n | n | n
OCCNc1nc(-c2cccnc2)nc2ccccc12 | x | n | n | n | n | x
COc1ccc(/C=C2/CCc3ccccc3C2=O)cc1CN1CCOCC1 | n | n | 82 | n | n | n
O=C(CSCc1c(Cl)cccc1Cl)Nc1ccccc1C(=O)N1CCOCC1 | n | n | 51.9 | n | n | n
c1ccc(CCCCNCC2COc3ccccc3O2)cc1 (centres undefined) | n | n | 87 | x | x | x
CC1CCCC(C)N1C(=O)CSc1nnc(-c2cccs2)o1 (centres undefined) | 3.5 | n | n | n | n | n
CN(c1ccccc1)c1ccc(/C=N/NC(=O)CC#N)cc1 | n | n | n | n | n | n
SMILES | Insulin prom up | Autophagy mod | L major viab | HCT116 bCat-KO | HCT116 PTEN-null | INS promoter inh
Cc1ccc(NC(NC(=O)OCCn2c([N+](=O)[O-])cnc2C)C(Cl)(Cl)Cl)cc1 (centres undefined) | n | n | n | n | n | x
Cc1ccc(S(=O)(=O)C2C(=O)N(C)C3(C)CC2c2ccccc2O3)cc1C (centres undefined) | n | n | n | n | n | x
CN(C)c1ccc(-n2cccc2/C=C/[N+](=O)[O-])cc1 | n | n | 97 | x | x | n
Cc1ccc2nc3c(c(N)c2c1)CCN3c1ccccc1 | n | n | 89.4 | n | n | x
CCOc1ccc(CSC(=N)N)cc1 | x | n | n | n | n | n
CCN(CC)C(=O)c1ccc(NS(=O)(=O)c2ccccc2)cc1 | n | n | n | n | n | 100
CCOc1ccc(N2C(=O)CC(N3CCC(NC(=O)Nc4ccccc4)CC3)C2=O)cc1 (centres undefined) | n | n | n | n | n | n
CCOC(=O)C1(CCc2ccccc2)CCN(Cc2ccc(O)cc2)CC1 | x | n | 95 | x | x | x
O=C(O)c1cccnc1Sc1ccccc1Cl | n | x | x | x | x | x
N#Cc1c(-c2ccco2)nc(SCC(=O)Nc2ccc(S(N)(=O)=O)cc2)[nH]c1=O | n | n | n | n | n | n
Cc1nc2cc(N)ccc2n1-c1ccccc1 | n | n | n | x | x | x
CN(C)c1ccc(/C=C(/C#N)C(=O)NCc2ccccc2)o1 | 16.1 | + | n | n | n | n
O=C(COC(=O)C1CC2C=CC1C2)NCc1ccc(F)cc1 (centres undefined) | x | n | n | n | n | x
COc1ccc(CN(C(=O)c2oc3ccccc3c2C)C2CCS(=O)(=O)C2)cc1 (centres undefined) | n | n | 54 | n | n | n
C(=C\c1ccccc1)/CN1CCN(Cc2ccc3c(c2)OCCO3)CC1 | n | n | 92 | n | n | n
CC(C)(C)CC(=O)Nc1nnc(C(F)(F)F)s1 | n | n | n | n | n | n
COc1ccc2[nH]c(C(=O)NCCN3CCOCC3)cc2c1 | n | x | x | x | x | x
COc1cccc2[nH]c3c(N4CCc5ccccc5C4)ncnc3c12 | n | x | x | x | x | x
Cc1ccc(S(=O)(=O)N(C)C)cc1NC(=S)NC12CC3CC(CC(C3)C1)C2 | n | n | 78 | n | n | x
CCOc1ccc(-c2nnc(-c3ccccc3)o2)cc1 | x | n | n | n | n | n
CC(C)(C)c1ccc(/C=N/NC(=S)Nc2cccnc2)cc1 | n | n | n | x | x | x
COc1ccc(Cn2ccnc2)cc1Br | n | n | 71 | n | n | n
Cc1ccc(S(=O)(=O)Nc2ccc(C(N)=O)cc2)cc1[N+](=O)[O-] | x | n | n | x | x | n
Cc1cc(C)c(NC(=S)NCCCSC2CCCCC2)c(C)c1 | x | n | 57 | x | x | n
COc1cc2nc(=S)n3[nH]c(COc4ccccc4C)nc3c2cc1OC | x | n | n | n | n | x
SMILES | Insulin prom up | Autophagy mod | L major viab | HCT116 bCat-KO | HCT116 PTEN-null | INS promoter inh
CCOc1cc(S(=O)(=O)Nc2cc(C)cc(C)c2)ccc1Cl | n | n | 96 | n | n | n
CCOc1ccc(NC(=S)N(CCc2c(C)[nH]c3ccc(C)cc23)Cc2ccncc2)cc1 | n | n | 70 | n | n | n
CCN(CC)c1ccc(NC(=O)c2cccc(C)c2)cc1S(=O)(=O)Nc1ccccc1OC | n | n | 97 | n | n | n
CCc1c(C)c(C#N)c2nc3ccccc3n2c1NCc1ccccn1 | n | n | n | x | x | x
CS(=O)(=O)N1CCC(C(=O)N2CCN(C(c3ccccc3)c3ccccc3)CC2)CC1 | x | n | 67 | x | x | x
COc1ccc(-c2cc(C(F)(F)F)n3nc(C(=O)NCc4ccco4)c(Cl)c3n2)cc1 | n | n | n | 4.4 | n | n
Cc1ccc(-c2nc(NC(=O)c3nn(C)cc3[N+](=O)[O-])sc2C)cc1 | n | + | n | 1.4 | 1.4 | n
